Laboratory results from paper PMC4336329 (PLoS ONE, 2015).
Out of some 310,000 compounds screened, about 14,000 (4.5%) showed an effect of 50% or more. The effect is printed as a negative number. This excerpt belongs to a sample that is enriched for strong results.

Molecular target: human ether-à-go-go-related gene (hERG) potassium channel (human, UniProt Q12809)
Assay: primary screen, population patch clamp on CHO cells stably expressing hERG; higher = less effect of the substance
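Note: peak tail current of the secondary pulse compared with the same well before compound.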

Chain of human ether-à-go-go-related gene (hERG) potassium channel (Q12809 whole entry, looked up): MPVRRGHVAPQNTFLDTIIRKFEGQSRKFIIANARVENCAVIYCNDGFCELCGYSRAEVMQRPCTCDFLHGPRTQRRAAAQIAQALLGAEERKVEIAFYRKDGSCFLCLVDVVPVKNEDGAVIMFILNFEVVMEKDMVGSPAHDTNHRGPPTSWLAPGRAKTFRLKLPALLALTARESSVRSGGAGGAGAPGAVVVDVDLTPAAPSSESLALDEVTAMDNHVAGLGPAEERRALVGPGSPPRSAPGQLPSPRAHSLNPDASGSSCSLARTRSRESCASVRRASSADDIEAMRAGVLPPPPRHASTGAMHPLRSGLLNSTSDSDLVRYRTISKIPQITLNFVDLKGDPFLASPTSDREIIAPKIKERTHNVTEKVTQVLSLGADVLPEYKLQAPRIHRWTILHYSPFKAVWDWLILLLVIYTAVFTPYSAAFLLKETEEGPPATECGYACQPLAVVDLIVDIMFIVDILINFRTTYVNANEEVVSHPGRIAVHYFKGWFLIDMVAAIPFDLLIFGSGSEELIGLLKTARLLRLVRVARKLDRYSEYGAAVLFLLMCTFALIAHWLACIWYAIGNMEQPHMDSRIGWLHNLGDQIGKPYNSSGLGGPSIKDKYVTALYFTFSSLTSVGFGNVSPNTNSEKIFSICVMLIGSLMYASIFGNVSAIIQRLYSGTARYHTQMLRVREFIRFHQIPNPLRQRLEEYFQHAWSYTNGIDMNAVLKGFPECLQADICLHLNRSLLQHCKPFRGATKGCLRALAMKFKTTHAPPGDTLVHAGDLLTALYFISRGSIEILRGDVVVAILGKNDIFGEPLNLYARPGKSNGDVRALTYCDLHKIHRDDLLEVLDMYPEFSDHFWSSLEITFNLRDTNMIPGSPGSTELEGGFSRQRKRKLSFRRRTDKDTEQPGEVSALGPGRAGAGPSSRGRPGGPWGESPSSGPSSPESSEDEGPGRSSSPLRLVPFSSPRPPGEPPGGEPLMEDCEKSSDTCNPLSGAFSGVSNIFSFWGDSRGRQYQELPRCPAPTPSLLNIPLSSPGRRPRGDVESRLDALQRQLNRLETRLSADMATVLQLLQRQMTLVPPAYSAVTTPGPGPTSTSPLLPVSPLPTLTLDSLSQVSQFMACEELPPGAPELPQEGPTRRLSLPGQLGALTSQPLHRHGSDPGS

SMILES	hERG current change (%, negative = inhibition) at 10uM
NC(=O)C1(N2CCCCC2)CCN(C2CC(=O)N(Cc3cccs3)C2=O)CC1 (stereo not drawn)	6.12%
COc1cccc(N2CCN(C(=O)C3CCCN(S(=O)(=O)c4cnc[nH]4)C3)CC2)c1 (stereo not drawn)	17.4%
Cc1ccc(S(=O)(=O)NCc2ccc(C(=O)N3CCN(c4ccc([N+](=O)[O-])cc4)CC3)cc2)cc1	-70.7%
CC1CCCN(CC(O)COc2ccc(Cl)cc2)C1.Cl (stereo not drawn)	-69.2%
O=C(CCN1CCN(C(=O)c2ccccc2)CC1)c1ccc(Br)cc1	-29.5%
Cc1nc(NS(=O)(=O)c2ccccc2)sc1C(=O)N/N=C/c1ccccc1	-2%
COC(=O)c1oc2ccc(Br)cc2c1NC(=O)CCN1CCOCC1	-17.7%
Cc1c(NC2=CC(=O)CCC2)c(=O)n(-c2ccccc2)n1C	8.37%
O=C1CCC(C(=O)Nc2ccc(Cl)cc2)N1 (stereo not drawn)	28%
Cc1cccc(OCC(=O)N2CCN(C(=O)COc3ccc(Cl)cc3)CC2)c1	-72.2%
O=C(CSc1nc(-c2ccccc2)cs1)N1CCc2ccccc21	3.61%
CCCc1nc2oc3c(=O)[nH]cnc3c2c2c1CCCC2	-56.5%
O=C(CN1CCOCC1)N/N=C/c1ccco1	17.1%
Cc1ccccc1NC(=O)c1ccc(S(=O)(=O)C(F)F)cc1	-27.6%
O=[N+]([O-])c1cccnc1Sc1ccc(Cl)cc1	-11%
CCOc1ccccc1C(=O)NCC(=O)N(C)Cc1cccnc1	-3.07%
COc1ccc(NC(=S)NN(C)C(=S)Nc2ccc(OC)cc2)cc1	26.1%
Cc1nc(N2CCN(C(=O)CCC(=O)O)CC2)c2c(C)c(C)sc2n1	-1.2%
CCC(=O)c1ccc(N2CCN(C(=O)c3cccs3)CC2)c(F)c1	-51.6%
COc1ccc(N2CCN(C(=O)CCCC3=NS(=O)(=O)c4ccccc4N3)CC2)cc1	-7.68%
CCc1ccc(Nc2n[n+](-c3ccccc3)c(-c3ccc(OC)c(Br)c3)s2)cc1.[Cl-]	-44%
CN1CCN(c2ncnc3c2cnn3C)CC1	19.5%
CC(C)=C1SC(N2CCN(c3cccc(C(F)(F)F)c3)CC2)=NC1=O	-2.7%
CCCCCn1c(N2CCN(c3cccc(Cl)c3)CC2)nc2c1c(=O)[nH]c(=O)n2C	-29.2%
CCOC(=O)c1[nH]c2ccc(OCC)cc2c1NC(=O)CN1CCN(c2ccccc2)CC1	17.9%
COc1ccc(-c2csc(N(CCCN(C)C)C(=O)c3ccc(C(C)(C)C)cc3)n2)cc1.Cl	18%

SMILES	hERG current change (%, negative = inhibition) at 10uM
Cc1ccc(C(=O)Nc2ccc(S(=O)(=O)N3CCOCC3)cc2)cc1Br	3.46%
Cl.OC(CN1CCCCCC1)CN(c1ccccc1)c1ccccc1 (stereo not drawn)	-71.8%
Cc1c(C(=O)N2CCC(C)CC2)cccc1[N+](=O)[O-]	26.1%
Cc1ccc(C(=O)NC(C(=O)NC2CCCC2)c2ccccc2)cc1 (stereo not drawn)	15%
CCc1[nH]c(=S)c(C#N)c(-c2ccccc2)c1C(=O)OC	25.5%
COc1ccc(C(=O)c2c3ccc(C(F)(F)F)cc3[n+]([O-])n2CCCC(N)=O)cc1	-51.6%
CCOC(=O)C1CCN(S(=O)(=O)c2ccc(Cl)s2)CC1	-13.3%
Cc1ccc(-c2csc(NC(=S)NC(=O)c3cc4ccccc4o3)n2)cc1	7.09%
CCOCCn1c(COc2ccc(C)cc2)nc2ccccc21	-52.6%
Nc1nc(CSc2ncn[nH]2)nc(Nc2ccc(F)cc2)n1	6.74%
Cl.OC(CNCc1ccccc1)COCc1ccc(Cl)cc1 (stereo not drawn)	-50.3%
COc1ccccc1NC(=O)N(Cc1ccco1)Cc1cc2cc(C)cc(C)c2[nH]c1=O	-2.39%
CCOC(=O)c1cnc2ccc(Cl)cc2c1NCCN(C)C	-22.8%
OCCNCCCOc1cc(Cl)ccc1Cl	-14.4%
CC(C)=CCN1CCN(Cc2nc(-c3ccc(F)cc3)cs2)CC1CCO (stereo not drawn)	-69%
Cc1ccc(S(=O)(=O)N2CCN(C(=O)CCC(=O)NC3CCCc4ccccc43)CC2)cc1 (stereo not drawn)	-17.3%
COc1ccc(-n2nc(C(=O)NCC(=O)NC(C)C)c3ccccc3c2=O)cc1Cl	4.05%
CCCN1CCN(CCCNC(=O)c2ccc3c(Cl)c4c(nc3c2)CCCC4)CC1	-61.1%
N#C/C(=C\c1ccc(F)c(Cl)c1)S(=O)(=O)c1ccccn1	-6.64%
CCCC(=O)Nc1c(C(=O)OCC)oc2ccccc12	1.98%
COC(=O)c1ccccc1NC(=O)c1ccc(COc2cccc3ccccc23)o1	0.342%
COc1ccc(NC(=O)CSCC(=O)N(C)CC(=O)Nc2c(C)cccc2C)cc1	-0.574%
CSc1ccc(Cl)c(C(=O)Nc2ccc(N3CCOCC3)cc2)c1	-1.67%
Cc1c(C(=O)NCC2CCCO2)oc2ccc3c(c12)C(=O)CC(C)(C)O3 (stereo not drawn)	2.71%
O=C(c1ccccc1)C1CN(c2ccccc2)CC1c1ccc(Cl)cc1 (stereo not drawn)	27.1%
